Where “and” joins values, the source holds several entries; their conditions need not be identical. Equal values may be shown once. Where a name gives a salt, the structure may show the parent alone. ± gives the standard deviation of the averaged measurements. The full ranking holds about 1,900 compounds; the median of “normalised cell viability (NPI; 0 = phenylarsine oxide control, 1 = DMSO control)” is about 1, and the lowest 2% start at about 0.039. The entries come from a sample that favours the lowest values as a whole.
Test system: NCI-H1944
Test: normalised cell viability (NPI; 0 = phenylarsine oxide control, 1 = DMSO control) (fraction of DMSO control); NCI-H1944 is a non-small cell lung cancer line; higher = more viable cells (less compound toxicity)
Settings: 6 days
[1] = glucocorticoid arm: hydrocortisone 2.75 uM co-treatment, compound 1 µM
[2] = glucocorticoid arm: hydrocortisone 2.75 uM co-treatment, compound 5 µM
[3] = glucocorticoid arm: hydrocortisone 2.75 uM pre-treated 2 days and continued, compound 1 µM
[4] = glucocorticoid arm: hydrocortisone 2.75 uM pre-treated 2 days and continued, compound 5 µM
[5] = glucocorticoid arm: vehicle, compound 1 µM
[6] = glucocorticoid arm: vehicle, compound 5 µM
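Also: CTB read-out in 384-well plates, triplicate wells, NPI normalised per plate against 1 µM phenylarsine oxide (0) and 0.1% DMSO (1) controls.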

| SMILES | normalised cell viability [1] | normalised cell viability [2] | normalised cell viability [3] | normalised cell viability [4] | normalised cell viability [5] | normalised cell viability [6] |
| --- | --- | --- | --- | --- | --- | --- |
| O=C(c1ccc(F)cc1)N1CCCC(c2nc(-c3ccc(F)cc3)no2)C1 (centres undefined) | 1.03 ± 0.015 | 1.023 ± 0.0058 | 1.02 ± 0.011 | 1.013 ± 0.0058 | 1.01 | 1.001 ± 0.0078 |
| Cn1ncnc1[C@H]1c2n[nH]c(=O)c3cc(F)cc(c23)N[C@@H]1c1ccc(F)cc1 | 0.996 ± 0.012 | 0.934 ± 0.028 | 1.01 ± 0.017 | 1.05 ± 0.015 | 0.436 ± 0.0095 | 0.28 ± 0.016 |
| CCN(CC)CCCC(C)Nc1c2ccc(Cl)cc2nc2ccc(OC)cc12 (centres undefined) [Quinacrine dihydrochloride] | 0.999 ± 0.021 | 0.00304 ± 0.0019 | 1.01 ± 0.023 | 1.01 ± 0.014 | 0.995 ± 0.014 | 0.00159 ± 0.0012 |
| CCN(CC)CCCC(C)Nc1ccnc2cc(Cl)ccc12 (centres undefined) [Chloroquine diphosphate] | 1 ± 0.015 | 0.752 ± 0.026 | 1.001 ± 0.009 | 0.963 ± 0.04 | 0.9793 ± 0.0076 | 0.947 ± 0.013 |
| CS(=O)(=O)CCNCc1ccc(-c2ccc3ncnc(Nc4ccc(OCc5cccc(F)c5)c(Cl)c4)c3c2)o1 [Lapatinib ditosylate; Lapatinib; Lapatinib Ditosylate] | 0.9643 ± 0.0055 | 0.00258 ± 0.00055 | 0.968 ± 0.014 | 0.0327 ± 0.0022 | 0.947 ± 0.0092 | 0.00168 ± 0.00026 |
| C=CC(=O)Nc1ccc2ncnc(Nc3ccc(OCc4cccc(F)c4)c(Cl)c3)c2c1 | 0.905 ± 0.016 | 0.854 ± 0.043 | 0.92 ± 0.014 | 0.93 ± 0.023 | 0.815 ± 0.021 | 0.623 ± 0.016 |
| CS(=O)(=O)CCNCc1ccc(-c2ccc3ncnc(Nc4ccc(OCc5cccc(F)c5)c(Cl)c4)c3c2)o1 [Lapatinib Ditosylate (Tykerb)] | 0.945 ± 0.0092 | 0.916 ± 0.017 | 0.981 ± 0.021 | 0.938 ± 0.028 | 0.911 ± 0.02 | 0.868 ± 0.022 |
| CCCCC#Cc1nc(N)c2ncn([C@@H]3O[C@H](C(=O)NCC)[C@@H](O)[C@H]3O)c2n1 | 1.01 ± 0.015 | 0.979 ± 0.011 | 1.007 ± 0.0058 | 1.01 ± 0.014 | 1.01 | 1.003 ± 0.0058 |
| O=c1[nH]cc(F)c(=O)[nH]1 [5-Fluorouracil; Fluorouracil] | 1.043 ± 0.0058 | 0.706 ± 0.037 | 1.01 ± 0.015 | 0.838 ± 0.011 | 0.971 ± 0.0044 | 0.522 ± 0.032 |
| O=c1[nH]cc(F)c(=O)[nH]1 [5-Fluorouracil] | 0.98 ± 0.002 | 0.766 ± 0.0085 | 0.981 ± 0.012 | 0.984 ± 0.015 | 0.9837 ± 0.0084 | 0.729 ± 0.03 |
| CN(C(Cc1ccc(OS(=O)(=O)c2cccc3cnccc23)cc1)C(=O)N1CCN(c2ccccc2)CC1)S(=O)(=O)c1cccc2cnccc12 (centres undefined) | 1.02 ± 0.011 | 0.993 ± 0.015 | 1.007 ± 0.0058 | 0.974 ± 0.029 | 1.01 | 1.01 |
| CN1CC[C@H](c2c(O)cc(O)c3c(=O)cc(-c4ccccc4Cl)oc23)[C@H](O)C1 [Flavopiridol (Alvocidib)] | 0.0613 ± 0.0073 | 0.0242 ± 0.0072 | 0.109 ± 0.015 | 0.0932 ± 0.025 | 0.0171 ± 0.0043 | 0.00703 ± 0.0012 |
| CN1CC[C@H](c2c(O)cc(O)c3c(=O)cc(-c4ccccc4Cl)oc23)[C@H](O)C1 [Flavopiridol hydrochloride] | 0.0447 ± 0.0058 | 0.0238 ± 0.0012 | 0.066 ± 0.0098 | 0.0883 ± 0.016 | 0.0103 ± 0.0015 | 0.00802 ± 0.0019 |
| CN1CC[C@@H](c2c(O)cc(O)c3c(=O)cc(-c4ccccc4Cl)oc23)[C@@H]1CO | 0.183 ± 0.011 | 0.031 ± 0.004 | 0.601 ± 0.026 | 0.0698 ± 0.0051 | 0.0431 ± 0.0039 | 0.00913 ± 0.002 |
| COc1ccc(CCN(C)CCCC(C#N)(c2cc(OC)c(OC)c(OC)c2)C(C)C)cc1OC (racemic) [(±)-Methoxyverapamil hydrochloride] | 1.007 ± 0.0058 | 0.998 ± 0.039 | 1.01 ± 0.01 | 1.01 ± 0.019 | 0.9847 ± 0.0042 | 0.999 ± 0.018 |
| Cc1cnc(NC(=O)Nc2cc(Br)c(C)cc2OC[C@@H]2CNCCO2)cn1 | 1.03 ± 0.015 | 0.827 ± 0.041 | 1.04 ± 0.015 | 1.04 ± 0.011 | 0.776 ± 0.01 | 0.334 ± 0.027 |
| CCCCCCCCCCCCCCCc1cccc(OCC)c1C(=O)Nc1ccc(Cl)c(C(F)(F)F)c1 | 1.01 ± 0.014 | 1.01 ± 0.011 | 1.01 ± 0.02 | 1.02 ± 0.016 | 0.9997 ± 0.0097 | 1 ± 0.0054 |

| SMILES | normalised cell viability [1] | normalised cell viability [2] | normalised cell viability [3] | normalised cell viability [4] | normalised cell viability [5] | normalised cell viability [6] |
| --- | --- | --- | --- | --- | --- | --- |
| N#C[C@@H]1CCCN1C(=O)CNC12CC3CC(CC(O)(C3)C1)C2 [Vildagliptin (LAF-237)] | 0.994 ± 0.0087 | 1 ± 0.011 | 0.9973 ± 0.0046 | 1.004 ± 0.01 | 0.998 ± 0.012 | 1.01 |
| CN1CCN(S(=O)(=O)c2ccc(-c3cnc(N)c(C(=O)Nc4cccnc4)n3)cc2)CC1 | 1.113 ± 0.011 | 1.2 ± 0.015 | 1.1 ± 0.011 | 1.1 ± 0.021 | 0.743 ± 0.0076 | 0.959 ± 0.021 |
| COc1ccc(-c2nc(N3CCOCC3)c3sc(CN(C)c4ncc(C(=O)NO)cn4)cc3n2)cn1 | 0.00442 ± 0.0038 | 0.00164 ± 0.00085 | 0.0384 ± 0.044 | 0.00149 ± 0.001 | 0.00371 ± 0.0034 | 0.000104 ± 0.00053 |
| CS(=O)(=O)N1CCN(Cc2cc3nc(-c4cccc5[nH]ncc45)nc(N4CCOCC4)c3s2)CC1 | 1.02 ± 0.022 | 1.05 ± 0.015 | 1.02 ± 0.011 | 1.05 ± 0.015 | 0.998 ± 0.012 | 1.005 ± 0.0087 |
| Cc1c(CN2CCN(C(=O)[C@H](C)O)CC2)sc2c(N3CCOCC3)nc(-c3cnc(N)nc3)nc12 | 0.631 ± 0.017 | 0.433 ± 0.034 | 0.59 ± 0.02 | 0.399 ± 0.076 | 0.757 ± 0.035 | 0.552 ± 0.033 |
| C[C@H]1c2cccc(O)c2C(O)=C2C(=O)[C@]3(O)C(O)=C(C(N)=O)C(=O)[C@@H](N(C)C)[C@@H]3[C@@H](O)[C@@H]21 [Doxycycline HCl] | 0.994 ± 0.007 | 0.986 ± 0.026 | 0.9957 ± 0.0031 | 0.99 ± 0.006 | 0.9947 ± 0.0025 | 1 ± 0.015 |
| NCC(O)C1CCCCCCC1 (centres undefined) [2-Cyclooctyl-2-hydroxyethylamine hydrochloride] | 0.987 ± 0.012 | 0.971 ± 0.016 | 0.998 ± 0.013 | 0.972 ± 0.02 | 0.9697 ± 0.0015 | 0.9663 ± 0.0085 |
| CCC(=O)NCC[C@@H]1CCc2ccc3c(c21)CCO3 [Ramelteon] | 1 ± 0.018 | 1.01 ± 0.011 | 1.006 ± 0.0069 | 1.01 ± 0.019 | 0.9943 ± 0.009 | 0.9933 ± 0.0061 |
| Nc1nc(Cl)nc2c1ncn2[C@@H]1O[C@H](CO)[C@@H](O)[C@H]1O [2-Chloroadenosine] | 0.998 ± 0.013 | 0.982 ± 0.011 | 0.998 ± 0.011 | 0.974 ± 0.052 | 0.9847 ± 0.0078 | 0.9883 ± 0.0078 |
| Nc1ncn([C@H]2C[C@H](O)[C@@H](CO)O2)c(=O)n1 [Decitabine] | 1.1 and 1.06 |  | 1.08 and 1.05 |  |  |  |
| Nc1nc(Cl)nc2c1ncn2[C@@H]1O[C@H](CO)[C@@H](O)[C@@H]1F [Clofarabine] | 0.124 ± 0.015 | 0.146 ± 0.0052 | 0.341 ± 0.017 | 0.302 ± 0.017 | 0.0363 ± 0.0032 | 0.0483 ± 0.0032 |
| Nc1nc(Cl)nc2c1ncn2[C@H]1C[C@H](O)[C@@H](CO)O1 [Cladribine] | 0.0575 ± 0.013 | 0.0436 ± 0.0033 | 0.169 ± 0.0085 | 0.1867 ± 0.0011 | 0.0131 ± 0.0023 | 0.0121 ± 0.0031 |
| Nc1ncn([C@H]2C[C@H](O)[C@@H](CO)O2)c(=O)n1 [5-Aza-2'-deoxycytidine; Decitabine] | 1.073 ± 0.0058 | 1.15 ± 0.026 | 1.07 ± 0.01 | 1.1 ± 0.02 | 0.204 ± 0.009 | 0.22 ± 0.021 |
| Nc1nc(Cl)nc2c1ncn2[C@@H]1O[C@H](COP(=O)(O)OP(=O)(O)OP(=O)(O)O)[C@H](O)C1O (some centres undefined) [2-Chloroadenosine triphosphate tetrasodium] | 0.992 ± 0.0076 | 0.818 ± 0.041 | 0.988 ± 0.018 | 0.917 ± 0.019 | 0.987 ± 0.0044 | 0.981 ± 0.0056 |
| Nc1ncn([C@H]2C[C@H](O)[C@@H](CO)O2)c(=O)n1 [5-Aza-2'-deoxycytidine] | 1.087 ± 0.0058 | 1.12 ± 0.05 | 1.07 ± 0.01 | 1.09 ± 0.015 | 0.581 ± 0.051 | 0.296 ± 0.027 |
| Nc1ncnc2c1ncn2[C@@H]1O[C@H](CO)[C@@H](O)[C@H]1O [Adenosine] | 0.9973 ± 0.0046 | 1.01 ± 0.01 | 0.995 ± 0.015 | 0.987 ± 0.019 | 1 ± 0.015 | 1.003 ± 0.0058 |
